Compounds with a hit are over-represented: about 0.046% of the library has one in this group of screens.
Eya2 phos inh: inhibitors of human Eya2 phosphatase activity | recombinant Eya2, OMFP fluorescence dephosphorylation (OMFP is methylfluorescein phosphate) | Potency, µM (top dose mostly 76.9 µM), for the others: top-dose activity, negative = inhibition, hits mostly inhibitors | AID 488837 | actives 0.006% (n = 330,000) | O00167; further: on the % scale 0 is the no-effect control and ±100 the full control effect
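Eya2 (0.2 uM) preincubated 10 min at ambient with compound, then OMFP substrate added at 50 uM; 10 min reaction in 50 mM HEPES pH 7.5, 50 mM NaCl, 5 uM MgCl2, 0.05% BSA, 1 mM DTT. Fluorescence read at Ex 485/Em 525 nm.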
USP2a inh: blocks human ubiquitin-specific protease USP2a; actives 0.01% (n = 330,000); AID 463254; USP2 core, Ub-CHOP2 coupled fluorogenic reporter, 485/531; O75604; Potency, µM (highest dose often 38.3 µM), for the others: top-dose activity change, negative = inhibition, most hits filed as inhibitors;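 further: plate controls were DMSO wells for no effect and full inhibition by NEM control for full effect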
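Deubiquitinase activity read as fluorescence (485/531 nm) after Ub-CHOP2 cleavage activates the enterokinase reporter on its substrate; USP2 core 10nM, Ub-CHOP2 and substrate 25nM each, 30min compound preincubation then 60min RT; data normalized to NEM, curves fitted.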
PTAP TSG101 blk: blocks PTAP/TSG101 interaction to inhibit HIV-1 budding. Q99816. Fluorescence polarization, FITC-PTAP peptide / Tsg101 binding. Potency, µM (highest dose often 115 µM), for the others: top-dose activity change, negative = inhibition, most hits filed as inhibitors. 340,000 tested, under 10 active. AID 493005; active means well fitted inhibition curve with a large enough effect in the main read-out, with a control signal flat, not every such curve was filed as active; inconclusive means small, poorly fitted or top-dose-only effect, or effect the other way, or a change in a side signal; inactive means no such curve, though single readings can be large or run the other way; further: % of control where 0% means no effect
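Compounds were pin-transferred onto Tsg101 binding domain (10 uM final) in HEPES pH 7.5 buffer, then FITC-PTAP peptide was added at 50 nM final. After 20 min at RT, polarization reported peptide displacement across a qHTS concentration series.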
RGS4 inhibitor: blocks human RGS4-accelerated GTP hydrolysis | P49798 | Transcreener GDP fluorescence polarization, RGS4-accelerated GTP hydrolysis | Potency, µM (titrated, usually from 114 µM), for the others: at the highest dose activity change, negative = inhibition, actives largely listed as inhibitors | actives 0.039% (n = 390,000); further: on the % scale 0 is the no-effect control and ±100 the full control effect; nearly all actives have a fitted effect of over 75% in size
Target sequence (P49798 whole entry, looked up): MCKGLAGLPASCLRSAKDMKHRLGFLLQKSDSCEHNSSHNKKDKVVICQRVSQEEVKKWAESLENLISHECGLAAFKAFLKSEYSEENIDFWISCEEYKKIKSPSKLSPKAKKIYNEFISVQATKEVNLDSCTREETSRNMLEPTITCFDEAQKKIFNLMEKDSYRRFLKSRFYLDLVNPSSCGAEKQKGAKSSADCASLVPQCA
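MLSMR compounds (23 nl, pin-transferred) preincubated 10 min at room temperature with a 500nM (2x) first reagent, then RGS4 at 900nM (2x) plus Transcreener GDP mix added; fluorescence polarization (620/688 nm) read before and after 90 min at 30 °C.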
An asterisk follows results filed as active; i = inactive; u = inconclusive; x = no result shown; ! = repeats disagree; [ ] = another dose, or the depositor's remark. Unless noted, the call rests on the fitted dose curve; in most records, active means well fitted curve in the direction sought with a large enough effect; inconclusive means small, poorly fitted or top-dose-only effect, or another doubt; inactive means no such curve, though single readings can be large; an effect the other way counts as inactive or inconclusive. Potency means the concentration at half of the fitted maximal effect.

SMILES | Eya2 phos inh | USP2a inh | PTAP TSG101 blk | RGS4 inhibitor
O=C(O)[C@H]1[C@H]2CN[C@H](C(=O)O)[C@H]21 | x | x | x | 6µM*
COc1cc(N)c(Cl)cc1C(=O)N[C@@H]1CN2CCC1CC2 | x | x | x | i
CN(N=O)c1cc(O)ccc1O | -25% | x | x | 24µM*
N#C/C(=C\c1ccc(O)c(O)c1)C(=O)NCCCNC(=O)/C(C#N)=C/c1ccc(O)c(O)c1 | 2% | x | x | u
CC[C@@H](CO)NC(=O)[C@@H]1C=C2c3cccc4c3c(cn4C)C[C@H]2N(C)C1 | 1% | u | -13% | 19µM*!
Cc1cc(C)cc(C(=O)OC2C[C@H]3CC[C@@H](C2)N3C)c1 (some centres undefined) | x | x | x | i
Cc1nc2c(=O)n(C)c(=O)nc-2n(C)n1 | 35µM* | -1% | -1% | u
O=C1C=CC2C3C(=O)N(c4ccccc4)C(=O)C3C1N2Cc1ccccc1 (centres undefined) | x | x | -1% | u
O=C(Cc1c(O)c2ccccc2oc1=O)c1ccc(F)cc1 | -12% | 1% | 0% | u
CC1OC(=O)C(C(C)C)NC(=O)C(C(C)C)OC(=O)C(C(C)C)NC(=O)C(C)OC(=O)C(C(C)C)NC(=O)C(C(C)C)OC(=O)C(C(C)C)NC(=O)C(C)OC(=O)C(C(C)C)NC(=O)C(C(C)C)OC(=O)C(C(C)C)NC1=O (centres undefined) | x | x | x | 470%[56.9 µM]
Cc1ccc(C=C2C(Cl)=C(Cl)C(Cl)=C2Cl)cc1 | 14% | 3% | -2% | u
O=C(O)c1ccc[nH]c1=S | u | 1% | -6% | 7%
CCn1nc(-c2ccccc2)nc2c(=O)n(C)c(=O)nc1-2 | 56µM* | 23% | u | -32%
COc1ccc2c(c[n+](C)c3c4cc5c(cc4ccc23)OCO5)c1OC | -2% | x | x | 6.7µM*
CCN1C[C@@]2(COC)C3[C@@H](OC)C4[C@@H]1C3([C@@H]1C[C@]3(O)[C@H](OC(=O)c5ccccc5)[C@@H]1[C@]4(OC(C)=O)[C@@H](O)[C@@H]3OC)[C@H](OC)C[C@H]2O | -5% | x | x | 6%[56.9 µM]
CC(C)n1cnc2c(C(=O)N[C@H]3CN4CCC3CC4)cc(Cl)cc21 | x | x | x | 4.7µM*
CN(CCc1ccc(Cl)c(Cl)c1)[C@H]1CCCC[C@H]1N1CCCC1 | x | x | x | 478%[56.9 µM]
C[C@]12C=CC(=O)C=C1CC[C@@H]1C2=CC[C@]2(C)[C@@H](C(=O)CN3CCN(c4cc(N5CCCC5)nc(N5CCCC5)n4)CC3)CC[C@@H]12 | -5% | x | -4% | 11µM*!
CN1CC[C@@]2(C)c3cc(OC(=O)Nc4ccccc4)ccc3N(C)[C@@H]12 | -17% | x | x | u
Cn1nc(-c2ccccc2)nc2c(=O)n(C)c(=O)nc1-2 | x | x | x | -46%
COc1ccc2c(c1)c(CCN1CCOCC1)c(C)n2C(=O)c1cccc(Cl)c1Cl | u | x | x | 13%[56.9 µM]
O=c1c2ccccc2[se]n1-c1ccccc1 | 10% | 3% | 0% | 0.67µM*
CN1C2CCC1CC(OC(=O)c1cc(Cl)cc(Cl)c1)C2 (centres undefined) | 2% | 6% | -4% | 30µM*!
O=c1oc(Cl)c(Cl)c2ccccc12 | 4% | 2% | -4% | 11µM*!
COc1cc2c(ccc3c4cc(OC)c(OC)cc4c[n+](C)c23)cc1O | x | x | -1% | 2%
N#C/C(=C/c1ccc(O)c(O)c1)C(N)=S | 5% | x | x | 6.7µM*
O=[N+]([O-])/C=C/c1ccc2c(c1)OCO2 | -4% | x | x | 1.5µM*

Screens (PubChem)
